This note sets out measurements from PubChem BioAssay (Tox21).

Records with an inconclusive call do not appear. Calls of active or inactive are those of the source. Unless noted, the call rests on the fitted dose curve.

The nature of test [1]: qHTS assay to identify small molecule agonists of the sonic hedgehog signaling (Shh) pathway (AID 1259368).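 Further: NIH/3T3-derived 3T3Gli1-Luc cells carrying a stable Gli1-driven firefly luciferase reporter; series mostly up to about 92 µM; nearly all actives have a fitted effect of over 15% in size.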 Put shortly: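 Luminescence was read after 30 min at room temperature with luciferase reagent. Before that, 3T3Gli1-Luc cells (NIH/3T3 clone, stable Gli1-Luc reporter; 2,000/well) were exposed to compounds for 24 hr at 37C, 5% CO2, compounds being added 4 hr post-plating.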
For orientation: qHTS replaces the single test concentration by a dilution series.

A short description of test [2]: qHTS assay to identify small molecule antagonists of the sonic hedgehog signaling (Shh) pathway (AID 1259369). Further: nearly all actives have a fitted effect of over 45% in size. Further: potency means the concentration at half of the fitted maximal effect. Put shortly: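 Antagonist mode: compound added to 3T3 Gli1-Luc cells followed by conditioned-medium stimulation, 24 h at 37 C, 5% CO2. Inhibition taken as loss of Gli1-driven luciferase luminescence.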
The target in test [3] is Estrogen receptor beta (Homo sapiens) (UniProt Q92731). Briefly: qHTS assay to identify small molecule antagonists of the estrogen receptor beta (ER-beta) signaling pathway (AID 1259378; active means well fitted inhibition curve with a large enough effect in the signal ratio in the repeat runs, not every such curve was filed as active; the % refers to the signal ratio; further: potency means the concentration at half of the fitted maximal effect). The procedure, abridged: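 ER-beta-UAS-bla HEK293T cells in 2% charcoal-stripped FBS medium treated with compound plus 1nM final 17-beta-estradiol for 16 hr at 37C. Beta-lactamase reporter read by FRET substrate fluorescence after 2 hours at room temperature.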

A short description of test [4]: qHTS assay to identify small molecule agonists of the androgen receptor (AR) signaling pathway in the presence of an antagonist - cell viability counter screen (AID 1259379; active means well fitted curve in the direction sought with a large enough effect in the repeat runs; an effect the other way counts as inactive or inconclusive; further: nearly all actives have a fitted effect of over 25% in size; further: potency means the concentration at half of the fitted maximal effect). Put shortly:
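Cytotoxicity counter-screen run in the same wells as the nilutamide-challenged (3.0 µM final) AR agonist assay in MDA-kb2 cells. Compounds tested at 15 concentrations for 16 h, 37 °C without CO2; CellTiter-Fluor fluorescence read.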

Test [5] in a line: qHTS assay to identify small molecule agonists of the estrogen receptor beta (ER-beta) signaling pathway - cell viability counter screen (AID 1259380; active means well fitted curve in the direction sought with a large enough effect in the repeat runs; an effect the other way counts as inactive or inconclusive; further: nearly all actives have a fitted effect of over 30% in size; further: potency means the concentration at half of the fitted maximal effect). The procedure, abridged: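 Cell viability counter screen: CellTiter-Glo luminescence (30 min, room temperature) measured in the same wells as the beta-lactamase readout, after 16 hr compound exposure at 37C of ER-beta-bla HEK293T cells in 2% charcoal-stripped FBS medium.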

Test [6] in a line: qHTS assay to identify small molecule antagonists of the estrogen receptor beta (ER-beta) signaling pathway - cell viability counter screen (AID 1259382; active means well fitted curve in the direction sought with a large enough effect in the repeat runs; an effect the other way counts as inactive or inconclusive; further: series mostly up to about 92 µM; nearly all actives have a fitted effect of over 55% in size). The procedure, abridged:
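Cytotoxicity was measured in the same wells by CellTiter-Glo luminescence after 30 min at room temperature. Cells were ER-beta-bla HEK293T in charcoal-stripped serum, given compound together with 1 nM E2 and incubated 16 h at 37C.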

The target in test [7] is Androgen receptor (Homo sapiens) (UniProt P10275). Briefly: qHTS assay to identify small molecule agonists of the androgen receptor (AR) signaling pathway in the presence of an antagonist (AID 1259381). Further: nearly all actives have a fitted effect of over 15% in size. Put shortly: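 Agonist-mode confirmation run against 3.0 uM final nilutamide: compounds titrated at 15 concentrations onto MDA-kb2 MMTV-luciferase reporter cells. Luminescence measured with ONE-Glo following 16 hr incubation, 37C, 0% CO2.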

Test [8] deals with Estrogen receptor (Homo sapiens) (UniProt P03372). The experiment in a line: qHTS assay to identify small molecule agonists of the estrogen receptor alpha (ER-alpha) signaling pathway in the presence of an antagonist (AID 1259383). Further: top concentration of the series differs between compounds; nearly all actives have a fitted effect of over 15% in size. The procedure, abridged:
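Agonist-mode confirmation run in the presence of 10.0nM (final) ICI-182,780 antagonist. The reporter was ERE-driven luciferase in VM7Luc4E2 cells, grown in charcoal-stripped serum. Cells were exposed to 15-concentration compound series for 22hr, then ONE-Glo luminescence was read.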

Test [9] is described as follows: qHTS assay to identify small molecule agonists or antagonists of the thyroid stimulating hormone receptor (TSHR) signaling pathway - wild type cell line counter screen (AID 1259384). Put shortly:
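Wild-type Hek293 cells, 800/well, 18 h at 37C, then compound with Ro20-1724 for 30 min RT. cAMP by HTRF (cAMP-d2/anti-cAMP cryptate), 1 h RT, fluorescence read. 15 concentrations, triplicates.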

Sequence of Estrogen receptor beta (Homo sapiens) (Q92731 whole entry, looked up): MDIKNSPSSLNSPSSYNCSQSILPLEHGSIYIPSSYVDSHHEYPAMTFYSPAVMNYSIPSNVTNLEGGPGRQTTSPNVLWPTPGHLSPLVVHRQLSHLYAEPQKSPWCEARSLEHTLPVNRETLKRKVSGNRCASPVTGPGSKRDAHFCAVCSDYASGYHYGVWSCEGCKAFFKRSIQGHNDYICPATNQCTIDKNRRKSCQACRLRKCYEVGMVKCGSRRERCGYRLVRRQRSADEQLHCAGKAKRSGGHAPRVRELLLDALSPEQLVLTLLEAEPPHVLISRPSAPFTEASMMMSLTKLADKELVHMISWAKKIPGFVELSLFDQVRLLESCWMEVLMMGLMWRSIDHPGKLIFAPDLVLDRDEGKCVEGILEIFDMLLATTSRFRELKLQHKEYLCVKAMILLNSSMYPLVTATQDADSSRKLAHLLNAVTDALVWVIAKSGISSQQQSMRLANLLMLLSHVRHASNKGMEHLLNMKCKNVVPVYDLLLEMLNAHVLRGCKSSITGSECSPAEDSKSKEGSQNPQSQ
Sequence of Androgen receptor (Homo sapiens) (P10275 whole entry, looked up): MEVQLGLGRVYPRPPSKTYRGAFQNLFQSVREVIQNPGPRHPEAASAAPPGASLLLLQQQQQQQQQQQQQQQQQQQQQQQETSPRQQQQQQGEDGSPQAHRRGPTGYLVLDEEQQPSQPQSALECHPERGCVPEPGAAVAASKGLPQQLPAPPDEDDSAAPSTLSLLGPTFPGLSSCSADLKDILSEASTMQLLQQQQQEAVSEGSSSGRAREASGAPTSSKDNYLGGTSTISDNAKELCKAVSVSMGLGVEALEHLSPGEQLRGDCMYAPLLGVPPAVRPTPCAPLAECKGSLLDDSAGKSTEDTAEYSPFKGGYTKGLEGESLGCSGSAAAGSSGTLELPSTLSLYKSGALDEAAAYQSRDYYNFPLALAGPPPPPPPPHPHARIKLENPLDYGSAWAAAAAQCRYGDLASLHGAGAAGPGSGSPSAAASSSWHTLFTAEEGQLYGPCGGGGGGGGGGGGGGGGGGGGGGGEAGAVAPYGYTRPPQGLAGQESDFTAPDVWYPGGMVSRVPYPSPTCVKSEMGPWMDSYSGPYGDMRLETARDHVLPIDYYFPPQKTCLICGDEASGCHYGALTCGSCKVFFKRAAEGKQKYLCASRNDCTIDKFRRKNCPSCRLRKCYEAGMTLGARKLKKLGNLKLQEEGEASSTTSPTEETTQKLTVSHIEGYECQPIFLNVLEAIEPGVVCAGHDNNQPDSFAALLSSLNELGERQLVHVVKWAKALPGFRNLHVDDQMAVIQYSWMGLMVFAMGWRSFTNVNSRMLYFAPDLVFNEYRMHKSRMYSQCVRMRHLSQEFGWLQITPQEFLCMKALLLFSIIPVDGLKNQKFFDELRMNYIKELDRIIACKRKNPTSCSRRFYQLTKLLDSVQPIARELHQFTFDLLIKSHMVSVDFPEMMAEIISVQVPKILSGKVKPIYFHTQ
Sequence of Estrogen receptor (Homo sapiens) (P03372 whole entry, looked up): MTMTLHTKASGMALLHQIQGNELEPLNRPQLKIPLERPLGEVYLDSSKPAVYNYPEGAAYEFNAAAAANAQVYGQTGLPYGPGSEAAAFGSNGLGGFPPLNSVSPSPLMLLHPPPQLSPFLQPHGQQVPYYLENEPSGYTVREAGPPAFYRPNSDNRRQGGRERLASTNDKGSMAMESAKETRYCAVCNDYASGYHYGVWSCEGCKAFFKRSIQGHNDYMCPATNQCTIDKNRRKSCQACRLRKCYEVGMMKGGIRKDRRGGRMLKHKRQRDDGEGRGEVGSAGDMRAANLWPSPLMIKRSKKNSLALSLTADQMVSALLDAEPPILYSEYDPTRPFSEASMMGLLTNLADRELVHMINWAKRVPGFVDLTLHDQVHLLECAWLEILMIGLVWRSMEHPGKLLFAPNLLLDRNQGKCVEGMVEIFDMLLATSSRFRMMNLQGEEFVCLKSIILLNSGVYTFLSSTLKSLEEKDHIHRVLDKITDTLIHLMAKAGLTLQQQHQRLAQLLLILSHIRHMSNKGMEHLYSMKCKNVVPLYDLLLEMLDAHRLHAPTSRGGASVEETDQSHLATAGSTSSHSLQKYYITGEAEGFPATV

As for `O=Cc1ccc(Cl)cc1Cl`, the Potency entry in test [1], in test [2], in test [3], in [4], in [5] and in test [6] was “inactive” each time.

Consider `O=S1(=O)OC(c2cc(Br)c(O)c(Br)c2)(c2cc(Br)c(O)c(Br)c2)c2ccccc21`, for which the Potency entry in test [1], in [7] and in test [8] was “inactive” each time. Further, the Potency in [2] is 7.05 µM (active); in test [4] it was 25 µM (active); in test [5], 31.5 µM (active).

As for `ClP(Cl)(Cl)(Cl)Cl`, the Potency result in test [1], in test [2], in test [4], in test [5], in [6] and in test [8] was “inactive” in each case. Also, in test [9], the compound was classed as inactive.

Take `BrCC(Br)C1CCC(Br)C(Br)C1` (stereo not given): the Potency entry in test [1], in test [2], in test [4], in test [5] and in test [6] was “inactive” throughout.

Take `ClC=C(Cl)Cl`: the Potency result in test [1], in test [2], in test [4], in test [5], in test [6] and in [8] was “inactive” each time. The outcome in test [9] was inactive.

Consider `CCC(C)(NC(=O)c1cc(Cl)c(C)c(Cl)c1)C(=O)CCl` (stereo not given), for which the Potency result in test [1], in [2] and in [8] was “inactive” each time. Further, the Potency in test [3] is 19.4 µM (active); in [4] it was 61.5 µM (active); in test [5], 61.5 µM (active). In [9], the outcome was inactive.

With `CNC(C)Cc1ccccc1OC` (stereo not given), the Potency result in test [1], in [2], in test [4], in test [5], in [6] and in test [8] was “inactive” in each case.

Regarding `CO/N=C(/C(=O)OC)c1ccccc1COc1ccccc1C`, the Potency result in test [1], in test [7], in test [6] and in test [8] was “inactive” each time. Besides, the Potency in [2] is 4.33 µM (active); in test [4], 54.5 µM (active); in [5], 15.4 µM (active). In test [9], the call was inactive.

`Cc1ccccc1C(=O)Nc1cccc(OC(C)C)c1`: the Potency result in [1], in test [3], in test [4], in [7] and in test [8] was “inactive” throughout. Also, the values for the Potency in [2] and in test [5] were 17.2 µM (active) and 19.3 µM (active), respectively. The outcome in [9] was inactive.
